Results reported in PubChem BioAssay (EPA / NIEHS).
Inconclusive results are not listed. Active and inactive are the calls of the source. The calls were made as follows, unless noted: active = hit-call score of the fitted dose curve at least 0.9, where 1 is the maximum; inactive = score below 0.9.

Columns and labels:
[1] = ATG_TCF_b_cat_CIS: Attagene CIS-FACTORIAL HepG2 Assay for human T-Cell-Factor with beta-catenin (TCF/b-cat) (AID 2282965); settings: HepG2 TCF/beta-catenin cis-reporter transcription, actives raise or lower the signal
Method in brief: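 HepG2, transient MRTU transfection, cis-element-driven reporters (endogenous TFs). 24 h compound exposure. Readout: reporter mRNA by RT-PCR + 6-FAM primer extension, HpaI digest, capillary electrophoresis. Gain/loss fit vs DMSO baseline.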

[2] = ATG_TAL_CIS: Attagene CIS-FACTORIAL HepG2 Assay for human TAL Basal Promoter (AID 2282966); settings: HepG2 Attagene cis-factorial TAL promoter reporter; actives raise or lower the signal;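 also: background control endpoint measuring basal TAL promoter reporter mRNA not a specific factor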
Method in brief: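 HepG2, transient MRTU transfection, 24 h compound exposure; RNA → oligo(dT) RT → PCR → 6-FAM primer extension → HpaI digest → CE fluorescence. Bidirectional curve fit vs DMSO. Background-control readout.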

[3] = ATG_TGFb_CIS: Attagene CIS-FACTORIAL HepG2 Assay for human Transforming Growth Factor (TGF) (AID 2282967); settings: HepG2 Attagene CIS TGFb reporter, mRNA transcription; actives raise or lower the signal
Method in brief: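 Cells were dosed for 24 hours, after which total RNA was reverse-transcribed and reporter sequences amplified, labeled and sized by capillary electrophoresis. Activity was fitted in both directions against DMSO.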

[4] = ATG_VDRE_CIS: Attagene CIS-FACTORIAL HepG2 Assay for human Vitamin D Receptor Element (VDRE) (AID 2282968); settings: HepG2 VDRE cis-reporter transcription, actives raise or lower the signal
Method in brief: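 Transient MRTU transfection of HepG2, 24 h compound exposure. Readout: reporter transcripts via RT-PCR and capillary electrophoresis, fluorescence. Bidirectional fit vs DMSO.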

[5] = target: Nuclear receptor subfamily 1 group I member 3 (Homo sapiens) (UniProt Q14994); test: ATG_CAR_TRANS: Attagene TRANS-FACTORIAL HepG2 Assay for human Constitutive Androstane Receptor (CAR) (AID 2282969; active = hit-call score of the fitted dose curve at least 0.9, where 1 is the maximum;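 also: activators raise reporter mRNA above DMSO so AC50 marks induction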); settings: HepG2 Attagene TRANS-FACTORIAL CAR reporter
Method in brief: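 Transiently transfected HepG2, multiplex TRANS reporters (CAR-Gal4 chimera driving GAL4-UAS reporter). 24 h dosing. Readout: reporter transcript by RT-PCR + capillary electrophoresis, fluorescence intensity; positive direction vs DMSO.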

[6] = target: Estrogen receptor (Homo sapiens) (UniProt P03372); test: ATG_ERa_TRANS: Attagene TRANS-FACTORIAL HepG2 Assay for human Estrogen Receptor alpha (ERa) (AID 2282970; active = hit-call score of the fitted dose curve at least 0.9, where 1 is the maximum); settings: HepG2 Attagene TRANS ERa GAL4 reporter, mRNA
Method in brief: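 Reporter mRNA induction after 24 hours, detected by fluorescent RT-PCR and capillary electrophoresis, gives the read-out. Cells are HepG2 transiently transfected with GAL4-UAS reporter transcription units responding to chimeric NR-Gal4. Activity is taken as gain of signal over DMSO baseline.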

[7] = target: Steroid hormone receptor ERR1 (Homo sapiens) (UniProt P11474); test: ATG_ERRa_TRANS: Attagene TRANS-FACTORIAL HepG2 Assay for human Estrogen-Related Receptor alpha (ERRa) (AID 2282971; active = hit-call score of the fitted dose curve at least 0.9, where 1 is the maximum); settings: HepG2 Attagene TRANS reporter, ERRa transactivation
Method in brief: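 Transfected HepG2, 24 h dosing, ERRa-Gal4 chimera driving GAL4-UAS reporter. Readout: reporter mRNA via RT-PCR plus capillary electrophoresis (fluorescence). Positive direction vs DMSO control.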

[8] = target: X-box-binding protein 1 (Homo sapiens) (UniProt P17861); test: ATG_Xbp1_CIS: Attagene CIS-FACTORIAL HepG2 Assay for human X-box Binding Protein 1 (XBP1) (AID 2282972); settings: HepG2 XBP1 cis-element reporter, Attagene multiplex; actives raise or lower the signal
Method in brief: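 Human hepatoma HepG2, cis-element reporter system, 24 h treatment; mRNA quantified by RT-PCR/CE fluorescence; fit relative to DMSO.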

[9] = target: Androgen receptor (Homo sapiens) (UniProt P10275); test: ATG_AR_TRANS: Attagene TRANS-FACTORIAL HepG2 Assay for human Androgen Receptor (AR) (AID 2282973; active = hit-call score of the fitted dose curve at least 0.9, where 1 is the maximum); settings: HepG2 Attagene TRANS-FACTORIAL AR reporter transcription
Method in brief: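 Readout is reporter transcript abundance, quantified by fluorescent RT-PCR products separated on capillary electrophoresis. Human HepG2 liver cells carried transiently transfected NR-Gal4 chimera plus GAL4-UAS reporter constructs and were dosed for 24 h; activity scored upward versus DMSO.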

[10] = ATG_M_19_TRANS: Attagene TRANS-FACTORIAL HepG2 Assay for M19 Transcription Factor (Internal Marker) (AID 2282974; active = hit-call score of the fitted dose curve at least 0.9, where 1 is the maximum); settings: HepG2 Attagene TRANS-FACTORIAL M19 internal marker reporter
Method in brief: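 Using RT-PCR and capillary electrophoresis, reporter mRNA from transiently transfected human HepG2 cells was quantified following 24 h exposure; activity was fitted in the positive direction against DMSO.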

Sequence of Estrogen receptor (Homo sapiens) (P03372 whole entry, looked up, the tested form may be a part): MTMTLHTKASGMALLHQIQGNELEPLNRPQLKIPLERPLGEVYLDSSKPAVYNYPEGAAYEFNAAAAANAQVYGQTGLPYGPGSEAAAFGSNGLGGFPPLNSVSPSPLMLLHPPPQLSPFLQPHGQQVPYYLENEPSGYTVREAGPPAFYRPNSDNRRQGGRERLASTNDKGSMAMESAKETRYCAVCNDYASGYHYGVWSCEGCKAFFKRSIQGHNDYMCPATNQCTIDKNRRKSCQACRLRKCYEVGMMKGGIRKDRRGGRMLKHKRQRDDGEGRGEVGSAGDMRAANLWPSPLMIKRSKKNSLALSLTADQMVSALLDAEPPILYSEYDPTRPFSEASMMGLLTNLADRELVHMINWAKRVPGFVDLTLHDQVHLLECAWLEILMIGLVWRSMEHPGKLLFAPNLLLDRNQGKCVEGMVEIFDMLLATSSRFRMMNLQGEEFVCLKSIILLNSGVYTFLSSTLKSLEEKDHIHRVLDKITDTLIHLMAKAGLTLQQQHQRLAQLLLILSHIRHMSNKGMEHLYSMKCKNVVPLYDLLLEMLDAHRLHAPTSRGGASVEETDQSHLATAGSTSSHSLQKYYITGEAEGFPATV
Sequence of X-box-binding protein 1 (Homo sapiens) (P17861 whole entry, looked up): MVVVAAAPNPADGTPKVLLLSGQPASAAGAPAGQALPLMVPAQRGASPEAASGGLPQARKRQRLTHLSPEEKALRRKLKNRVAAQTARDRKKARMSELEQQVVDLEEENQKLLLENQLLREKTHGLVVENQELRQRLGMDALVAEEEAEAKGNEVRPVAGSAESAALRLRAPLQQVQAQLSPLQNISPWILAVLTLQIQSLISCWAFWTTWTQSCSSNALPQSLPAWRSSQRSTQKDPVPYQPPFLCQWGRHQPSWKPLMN
Sequence of Nuclear receptor subfamily 1 group I member 3 (Homo sapiens) (Q14994 whole entry, looked up, the tested form may be a part): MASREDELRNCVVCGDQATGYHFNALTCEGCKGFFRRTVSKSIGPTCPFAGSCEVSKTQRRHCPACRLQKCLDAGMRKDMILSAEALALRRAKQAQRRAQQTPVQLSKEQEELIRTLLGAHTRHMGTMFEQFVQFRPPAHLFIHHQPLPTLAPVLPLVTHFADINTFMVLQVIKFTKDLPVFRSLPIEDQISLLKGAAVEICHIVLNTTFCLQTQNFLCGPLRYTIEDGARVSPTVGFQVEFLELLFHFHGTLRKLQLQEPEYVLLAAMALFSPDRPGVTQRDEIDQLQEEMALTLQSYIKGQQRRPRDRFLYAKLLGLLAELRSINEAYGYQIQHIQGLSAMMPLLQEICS
Sequence of Steroid hormone receptor ERR1 (Homo sapiens) (P11474 whole entry, looked up, the tested form may be a part): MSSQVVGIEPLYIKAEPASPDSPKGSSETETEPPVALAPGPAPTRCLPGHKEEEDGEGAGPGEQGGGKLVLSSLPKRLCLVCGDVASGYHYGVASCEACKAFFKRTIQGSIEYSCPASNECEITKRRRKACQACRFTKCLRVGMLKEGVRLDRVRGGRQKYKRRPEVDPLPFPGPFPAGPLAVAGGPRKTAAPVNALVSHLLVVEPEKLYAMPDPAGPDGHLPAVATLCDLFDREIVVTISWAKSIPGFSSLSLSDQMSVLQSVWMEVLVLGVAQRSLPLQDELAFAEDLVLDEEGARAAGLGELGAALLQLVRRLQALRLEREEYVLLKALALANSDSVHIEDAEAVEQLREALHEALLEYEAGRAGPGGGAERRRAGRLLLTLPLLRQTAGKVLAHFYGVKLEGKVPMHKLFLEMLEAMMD
Sequence of Androgen receptor (Homo sapiens) (P10275 whole entry, looked up, the tested form may be a part): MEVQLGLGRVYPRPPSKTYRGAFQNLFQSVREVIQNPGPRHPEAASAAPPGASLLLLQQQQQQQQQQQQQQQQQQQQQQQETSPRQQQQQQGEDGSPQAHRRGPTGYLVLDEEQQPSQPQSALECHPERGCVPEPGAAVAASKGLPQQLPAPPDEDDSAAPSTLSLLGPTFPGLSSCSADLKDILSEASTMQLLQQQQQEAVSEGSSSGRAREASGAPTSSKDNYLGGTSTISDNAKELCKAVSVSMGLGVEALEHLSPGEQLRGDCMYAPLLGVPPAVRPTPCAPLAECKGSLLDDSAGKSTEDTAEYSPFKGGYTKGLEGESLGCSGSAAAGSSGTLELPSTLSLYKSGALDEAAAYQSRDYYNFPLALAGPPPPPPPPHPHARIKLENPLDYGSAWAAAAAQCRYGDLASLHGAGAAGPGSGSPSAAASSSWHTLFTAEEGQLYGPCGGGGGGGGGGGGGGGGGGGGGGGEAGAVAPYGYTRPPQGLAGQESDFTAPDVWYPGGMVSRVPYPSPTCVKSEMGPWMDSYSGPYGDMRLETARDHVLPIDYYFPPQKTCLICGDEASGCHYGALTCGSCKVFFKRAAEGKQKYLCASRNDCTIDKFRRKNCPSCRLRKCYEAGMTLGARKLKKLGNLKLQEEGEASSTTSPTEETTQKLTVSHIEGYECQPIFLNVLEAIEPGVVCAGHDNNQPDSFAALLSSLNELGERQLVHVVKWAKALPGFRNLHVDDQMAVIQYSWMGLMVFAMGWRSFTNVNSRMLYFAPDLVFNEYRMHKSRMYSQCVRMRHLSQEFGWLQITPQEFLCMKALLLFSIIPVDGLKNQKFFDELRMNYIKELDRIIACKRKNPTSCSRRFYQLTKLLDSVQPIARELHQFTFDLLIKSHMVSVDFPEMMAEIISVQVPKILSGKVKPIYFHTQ

SMILES | outcome [1] | outcome [2] | outcome [3] | outcome [4] | outcome [5] | outcome [6] | outcome [7] | outcome [8] | outcome [9] | outcome [10] | AC50 [6] | AC50 [4] | AC50 [8]
CCOP(=S)(OCC)SCS(=O)(=O)CC | inactive | inactive | inactive | inactive | inactive | inactive | inactive | inactive | inactive | inactive | – | – | –
O=C(CBr)OCc1ccccc1 | inactive | inactive | inactive | inactive | inactive | inactive | – | inactive | – | inactive | – | – | –
Cc1c([N+](=O)[O-])cc2c(c1[N+](=O)[O-])C(C)(C)CC2(C)C | inactive | inactive | inactive | inactive | – | inactive | inactive | inactive | – | – | – | – | –
CCCCCCCc1ccc(O)cc1 | inactive | inactive | inactive | inactive | inactive | – | – | inactive | inactive | inactive | – | – | –
CCC(C)(C)c1ccc(O)cc1 | inactive | inactive | inactive | inactive | – | – | inactive | inactive | – | – | 2250 nM (active) | – | –
Cc1cc(C)c(C(=O)P(=O)(c2ccccc2)c2ccccc2)c(C)c1 | inactive | inactive | inactive | – | – | – | – | – | – | – | 25500 nM (active) | 540 nM (active) | 53400 nM (active)
Cc1ccc(N)cc1N | inactive | inactive | inactive | inactive | – | inactive | – | inactive | – | – | – | – | –
O=[N+]([O-])c1ccc(Cl)c(Cl)c1 | inactive | inactive | inactive | inactive | – | inactive | inactive | inactive | – | inactive | – | – | –
O=C(O)C(F)(F)C(F)(F)C(=O)O | inactive | inactive | inactive | inactive | inactive | inactive | – | inactive | – | inactive | – | – | –
CSC(C)(C)C=NO | inactive | inactive | inactive | inactive | inactive | – | – | inactive | – | – | – | – | –
CC(Cl)(Cl)C(=O)O | inactive | inactive | inactive | inactive | – | inactive | – | inactive | – | – | – | – | –
N#C/C=C/c1ccccc1 | inactive | inactive | inactive | inactive | inactive | – | – | inactive | inactive | – | – | – | –
O=S(=O)(c1ccc(O)cc1)c1ccc(O)cc1 | inactive | inactive | inactive | inactive | – | – | – | inactive | – | – | 1060 nM (active) | – | –
CCOC(=O)c1ccccc1C(=O)OCC | inactive | inactive | inactive | inactive | – | inactive | inactive | inactive | – | – | – | – | –
FC(F)(F)C(F)(C(F)(F)F)C(F)(F)C(F)(F)CC1CO1 (configuration not stated) | inactive | inactive | inactive | inactive | – | inactive | – | inactive | inactive | – | – | – | –
